From ChEMBL document CHEMBL1961873, “Compounds: GSK PKIS; Assays: Nanosyn kinase panel” (2012)

What was measured:
[1] = target: Mitogen-activated protein kinase 3 (Homo sapiens) (UniProt P27361); settings: at 1 µM;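 also: values are mean percent inhibition of MAPK3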
[2] = target: SRSF protein kinase 3 (Homo sapiens) (UniProt Q9UPE1); settings: at 0.1 µM
[3] = target: SRSF protein kinase 3 (Homo sapiens) (UniProt Q9UPE1); settings: at 1 µM
[4] = target: Mitogen-activated protein kinase 14 (Homo sapiens) (UniProt Q16539); settings: at 0.1 µM
Chain of Mitogen-activated protein kinase 14 (Homo sapiens) (Q16539 whole entry): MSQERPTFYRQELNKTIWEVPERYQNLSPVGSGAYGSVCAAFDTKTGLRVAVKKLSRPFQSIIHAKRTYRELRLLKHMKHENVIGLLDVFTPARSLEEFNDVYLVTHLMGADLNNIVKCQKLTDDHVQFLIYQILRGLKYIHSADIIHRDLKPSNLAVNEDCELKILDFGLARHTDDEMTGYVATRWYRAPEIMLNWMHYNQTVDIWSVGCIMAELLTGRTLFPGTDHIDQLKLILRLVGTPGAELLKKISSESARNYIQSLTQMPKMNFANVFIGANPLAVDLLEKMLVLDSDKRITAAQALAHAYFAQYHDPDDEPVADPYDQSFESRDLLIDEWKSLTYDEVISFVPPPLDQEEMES

[5] = target: Mitogen-activated protein kinase 14 (Homo sapiens) (UniProt Q16539); settings: at 1 µM
[6] = target: Mitogen-activated protein kinase 11 (Homo sapiens) (UniProt Q15759); settings: at 0.1 µM
Chain of Mitogen-activated protein kinase 11 (Homo sapiens) (Q15759 whole entry): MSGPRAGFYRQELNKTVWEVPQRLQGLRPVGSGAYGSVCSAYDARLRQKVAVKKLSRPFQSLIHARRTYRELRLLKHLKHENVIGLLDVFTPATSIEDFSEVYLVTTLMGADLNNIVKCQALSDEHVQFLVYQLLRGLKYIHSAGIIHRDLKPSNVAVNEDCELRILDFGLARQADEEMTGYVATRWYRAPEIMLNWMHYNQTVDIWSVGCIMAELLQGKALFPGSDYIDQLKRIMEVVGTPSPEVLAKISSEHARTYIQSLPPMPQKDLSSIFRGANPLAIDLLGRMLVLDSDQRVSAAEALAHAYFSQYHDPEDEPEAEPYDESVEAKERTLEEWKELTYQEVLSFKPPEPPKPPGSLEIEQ

[7] = target: Mitogen-activated protein kinase 11 (Homo sapiens) (UniProt Q15759); settings: at 1 µM
[8] = target: T1, Mitogen-activated protein kinase 13 (Homo sapiens) (UniProt O15264); settings: at 0.1 µM
T1 sequence (whole entry): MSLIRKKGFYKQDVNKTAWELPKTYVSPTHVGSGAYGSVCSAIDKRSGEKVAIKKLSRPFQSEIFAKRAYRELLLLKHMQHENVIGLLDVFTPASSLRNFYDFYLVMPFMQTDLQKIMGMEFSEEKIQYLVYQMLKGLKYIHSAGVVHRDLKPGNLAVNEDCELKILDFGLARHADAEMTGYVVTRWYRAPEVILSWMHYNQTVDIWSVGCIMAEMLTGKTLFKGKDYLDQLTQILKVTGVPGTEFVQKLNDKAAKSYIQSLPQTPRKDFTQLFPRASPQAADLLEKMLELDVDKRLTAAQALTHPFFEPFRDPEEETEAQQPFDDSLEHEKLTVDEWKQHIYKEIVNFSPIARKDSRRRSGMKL

[9] = target: T1, Mitogen-activated protein kinase 13 (Homo sapiens); settings: at 1 µM
[10] = target: T2, Mitogen-activated protein kinase 12 (Homo sapiens) (UniProt P53778); settings: at 0.1 µM
T2 sequence (whole entry): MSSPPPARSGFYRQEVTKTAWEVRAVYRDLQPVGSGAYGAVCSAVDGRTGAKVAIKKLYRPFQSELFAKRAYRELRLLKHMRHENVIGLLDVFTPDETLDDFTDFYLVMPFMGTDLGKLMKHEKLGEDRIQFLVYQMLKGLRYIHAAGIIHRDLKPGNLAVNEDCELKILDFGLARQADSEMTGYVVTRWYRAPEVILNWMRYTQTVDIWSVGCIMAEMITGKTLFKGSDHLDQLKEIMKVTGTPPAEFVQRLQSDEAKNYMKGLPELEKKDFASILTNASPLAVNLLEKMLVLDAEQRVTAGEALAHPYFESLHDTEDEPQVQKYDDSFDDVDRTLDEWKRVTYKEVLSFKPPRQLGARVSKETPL

[11] = target: T2, Mitogen-activated protein kinase 12 (Homo sapiens); settings: at 1 µM
[12] = target: SRSF protein kinase 1 (Homo sapiens) (UniProt Q96SB4); settings: at 0.1 µM
Chain of SRSF protein kinase 1 (Homo sapiens) (Q96SB4 whole entry, canonical isoform): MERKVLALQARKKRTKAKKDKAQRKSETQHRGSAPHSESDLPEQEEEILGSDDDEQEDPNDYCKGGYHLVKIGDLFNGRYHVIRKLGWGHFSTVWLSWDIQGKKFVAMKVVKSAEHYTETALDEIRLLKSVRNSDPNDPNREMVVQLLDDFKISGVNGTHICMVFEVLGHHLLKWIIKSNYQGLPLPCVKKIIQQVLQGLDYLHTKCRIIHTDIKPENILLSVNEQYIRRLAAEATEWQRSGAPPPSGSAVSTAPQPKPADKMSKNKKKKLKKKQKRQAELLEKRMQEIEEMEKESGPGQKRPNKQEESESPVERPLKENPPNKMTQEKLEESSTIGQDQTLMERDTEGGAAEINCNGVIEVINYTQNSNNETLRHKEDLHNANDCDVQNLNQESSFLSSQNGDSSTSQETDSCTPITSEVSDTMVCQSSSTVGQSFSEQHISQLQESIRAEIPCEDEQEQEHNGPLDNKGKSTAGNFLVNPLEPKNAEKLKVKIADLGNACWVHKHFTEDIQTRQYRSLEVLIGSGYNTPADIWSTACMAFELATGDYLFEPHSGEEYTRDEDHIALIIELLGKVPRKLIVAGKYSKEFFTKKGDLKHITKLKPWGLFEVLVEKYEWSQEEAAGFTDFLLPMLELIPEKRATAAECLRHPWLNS

[13] = target: SRSF protein kinase 1 (Homo sapiens) (UniProt Q96SB4); settings: at 1 µM
[14] = target: Phosphatidylinositol 4,5-bisphosphate 3-kinase catalytic subunit alpha isoform (Homo sapiens) (UniProt P42336); settings: at 0.1 µM
Chain of Phosphatidylinositol 4,5-bisphosphate 3-kinase catalytic subunit alpha isoform (Homo sapiens) (P42336 whole entry, canonical isoform): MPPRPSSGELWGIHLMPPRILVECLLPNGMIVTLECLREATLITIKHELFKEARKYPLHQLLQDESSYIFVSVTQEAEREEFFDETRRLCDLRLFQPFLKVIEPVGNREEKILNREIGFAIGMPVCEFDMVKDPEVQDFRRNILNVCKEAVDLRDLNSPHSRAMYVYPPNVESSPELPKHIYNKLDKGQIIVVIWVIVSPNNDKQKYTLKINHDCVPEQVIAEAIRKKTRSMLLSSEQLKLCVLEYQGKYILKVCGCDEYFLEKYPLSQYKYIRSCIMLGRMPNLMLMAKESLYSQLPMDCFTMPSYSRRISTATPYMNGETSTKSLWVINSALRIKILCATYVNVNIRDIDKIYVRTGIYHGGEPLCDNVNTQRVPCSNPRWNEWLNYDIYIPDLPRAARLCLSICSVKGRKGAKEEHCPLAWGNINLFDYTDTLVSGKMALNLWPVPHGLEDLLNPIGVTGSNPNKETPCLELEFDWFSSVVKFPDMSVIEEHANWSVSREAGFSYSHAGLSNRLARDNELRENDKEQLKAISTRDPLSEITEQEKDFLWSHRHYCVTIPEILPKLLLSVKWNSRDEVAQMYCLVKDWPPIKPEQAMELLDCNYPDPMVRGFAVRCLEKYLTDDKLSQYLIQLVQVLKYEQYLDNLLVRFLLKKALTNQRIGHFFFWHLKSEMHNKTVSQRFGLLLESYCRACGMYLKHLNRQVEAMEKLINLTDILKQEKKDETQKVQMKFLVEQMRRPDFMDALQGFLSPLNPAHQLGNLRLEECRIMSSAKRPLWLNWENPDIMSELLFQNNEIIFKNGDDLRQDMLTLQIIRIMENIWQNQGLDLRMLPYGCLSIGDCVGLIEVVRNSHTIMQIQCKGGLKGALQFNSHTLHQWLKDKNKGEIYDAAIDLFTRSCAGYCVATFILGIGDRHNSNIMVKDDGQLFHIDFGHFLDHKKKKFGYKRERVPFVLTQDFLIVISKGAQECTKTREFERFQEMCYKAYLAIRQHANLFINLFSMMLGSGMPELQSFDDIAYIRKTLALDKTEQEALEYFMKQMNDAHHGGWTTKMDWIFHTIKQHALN

[15] = target: Phosphatidylinositol 4,5-bisphosphate 3-kinase catalytic subunit alpha isoform (Homo sapiens) (UniProt P42336); settings: at 1 µM
[16] = target: T3, Phosphatidylinositol 4,5-bisphosphate 3-kinase catalytic subunit delta isoform (Homo sapiens) (UniProt O00329); settings: at 0.1 µM
T3 sequence (whole entry): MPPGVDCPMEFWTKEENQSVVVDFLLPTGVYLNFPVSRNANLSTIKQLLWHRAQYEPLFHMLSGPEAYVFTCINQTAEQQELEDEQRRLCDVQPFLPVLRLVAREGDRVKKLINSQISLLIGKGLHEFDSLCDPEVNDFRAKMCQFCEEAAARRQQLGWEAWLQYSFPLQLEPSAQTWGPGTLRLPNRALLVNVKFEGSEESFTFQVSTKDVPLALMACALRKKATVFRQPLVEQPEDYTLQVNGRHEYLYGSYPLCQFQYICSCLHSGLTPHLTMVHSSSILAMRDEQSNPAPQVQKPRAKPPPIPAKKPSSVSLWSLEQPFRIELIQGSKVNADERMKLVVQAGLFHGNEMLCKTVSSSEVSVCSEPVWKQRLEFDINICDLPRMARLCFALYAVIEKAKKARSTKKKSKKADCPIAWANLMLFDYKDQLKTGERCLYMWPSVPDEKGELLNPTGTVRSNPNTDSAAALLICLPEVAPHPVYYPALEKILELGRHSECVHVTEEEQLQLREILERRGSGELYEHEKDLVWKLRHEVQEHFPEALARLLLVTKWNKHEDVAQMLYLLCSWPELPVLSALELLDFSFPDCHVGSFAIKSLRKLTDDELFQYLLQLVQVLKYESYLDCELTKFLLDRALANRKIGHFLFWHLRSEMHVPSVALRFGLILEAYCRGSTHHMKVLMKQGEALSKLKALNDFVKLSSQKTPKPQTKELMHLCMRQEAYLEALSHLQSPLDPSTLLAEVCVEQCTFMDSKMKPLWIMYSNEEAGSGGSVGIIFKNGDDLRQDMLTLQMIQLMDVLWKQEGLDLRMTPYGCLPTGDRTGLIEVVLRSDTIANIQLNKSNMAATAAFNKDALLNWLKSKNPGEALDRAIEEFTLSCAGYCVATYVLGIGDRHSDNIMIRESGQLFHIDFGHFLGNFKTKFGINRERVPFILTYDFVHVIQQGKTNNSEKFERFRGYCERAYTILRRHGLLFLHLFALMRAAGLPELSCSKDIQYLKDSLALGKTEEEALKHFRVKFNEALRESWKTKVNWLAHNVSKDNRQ

[17] = target: T3, Phosphatidylinositol 4,5-bisphosphate 3-kinase catalytic subunit delta isoform (Homo sapiens); settings: at 1 µM
[18] = target: Phosphatidylinositol 4-kinase beta (Homo sapiens) (UniProt Q9UBF8); settings: at 0.1 µM
Chain of Phosphatidylinositol 4-kinase beta (Homo sapiens) (Q9UBF8 2-816 limits assumed): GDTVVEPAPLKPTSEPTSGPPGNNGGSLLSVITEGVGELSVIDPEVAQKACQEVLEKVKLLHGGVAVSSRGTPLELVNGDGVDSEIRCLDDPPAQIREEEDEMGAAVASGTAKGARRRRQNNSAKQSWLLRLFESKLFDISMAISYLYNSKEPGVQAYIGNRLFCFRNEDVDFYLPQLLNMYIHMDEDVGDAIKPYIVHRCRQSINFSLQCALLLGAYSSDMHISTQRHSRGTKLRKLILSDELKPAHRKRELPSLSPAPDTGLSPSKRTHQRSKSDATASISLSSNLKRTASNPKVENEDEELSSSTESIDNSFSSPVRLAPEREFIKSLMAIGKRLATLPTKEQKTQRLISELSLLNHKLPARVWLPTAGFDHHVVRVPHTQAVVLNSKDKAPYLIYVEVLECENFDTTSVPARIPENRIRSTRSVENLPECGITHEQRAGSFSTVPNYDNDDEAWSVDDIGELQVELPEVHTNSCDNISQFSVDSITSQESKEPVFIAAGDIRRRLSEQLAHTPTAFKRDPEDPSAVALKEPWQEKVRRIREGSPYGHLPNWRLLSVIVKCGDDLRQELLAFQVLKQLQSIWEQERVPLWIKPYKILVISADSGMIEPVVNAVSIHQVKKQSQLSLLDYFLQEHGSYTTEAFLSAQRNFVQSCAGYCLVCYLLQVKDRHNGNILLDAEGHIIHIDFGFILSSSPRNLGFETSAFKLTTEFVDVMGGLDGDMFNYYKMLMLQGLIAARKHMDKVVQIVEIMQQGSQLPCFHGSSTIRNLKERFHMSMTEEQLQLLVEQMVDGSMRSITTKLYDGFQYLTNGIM

[19] = target: Phosphatidylinositol 4-kinase beta (Homo sapiens) (UniProt Q9UBF8); settings: at 1 µM
[20] = target: Sphingosine kinase 1 (Homo sapiens) (UniProt Q9NYA1); settings: at 0.1 µM;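 also: mean percent inhibition of SPHK1 activity, measured within the GSK PKIS screening panel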
Chain of Sphingosine kinase 1 (Homo sapiens) (Q9NYA1 whole entry): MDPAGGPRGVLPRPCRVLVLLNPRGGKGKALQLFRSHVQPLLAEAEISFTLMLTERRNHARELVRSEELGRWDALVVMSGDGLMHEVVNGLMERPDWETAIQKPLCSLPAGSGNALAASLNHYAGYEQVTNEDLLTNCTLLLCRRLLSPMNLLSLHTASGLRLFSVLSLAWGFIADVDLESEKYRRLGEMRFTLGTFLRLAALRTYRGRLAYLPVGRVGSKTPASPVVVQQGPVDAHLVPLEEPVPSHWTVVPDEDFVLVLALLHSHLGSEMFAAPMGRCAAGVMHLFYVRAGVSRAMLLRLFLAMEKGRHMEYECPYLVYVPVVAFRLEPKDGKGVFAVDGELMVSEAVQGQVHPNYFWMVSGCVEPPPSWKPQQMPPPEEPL

Chain of SRSF protein kinase 3 (Homo sapiens) (Q9UPE1 whole entry): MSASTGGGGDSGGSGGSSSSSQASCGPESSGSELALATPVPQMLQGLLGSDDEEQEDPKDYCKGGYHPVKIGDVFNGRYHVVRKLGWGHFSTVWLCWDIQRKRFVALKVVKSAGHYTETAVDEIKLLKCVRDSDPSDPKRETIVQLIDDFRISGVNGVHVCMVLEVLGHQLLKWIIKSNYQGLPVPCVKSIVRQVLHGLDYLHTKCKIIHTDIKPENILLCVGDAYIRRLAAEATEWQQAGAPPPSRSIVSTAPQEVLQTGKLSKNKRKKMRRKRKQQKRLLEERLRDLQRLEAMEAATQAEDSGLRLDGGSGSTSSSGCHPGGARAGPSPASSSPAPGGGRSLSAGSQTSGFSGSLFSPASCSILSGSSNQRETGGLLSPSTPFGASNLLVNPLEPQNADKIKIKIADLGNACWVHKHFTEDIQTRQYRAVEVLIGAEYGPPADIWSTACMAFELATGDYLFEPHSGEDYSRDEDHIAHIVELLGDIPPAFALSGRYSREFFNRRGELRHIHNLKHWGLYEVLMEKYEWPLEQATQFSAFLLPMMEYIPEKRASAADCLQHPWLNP
Chain of Mitogen-activated protein kinase 3 (Homo sapiens) (P27361 whole entry): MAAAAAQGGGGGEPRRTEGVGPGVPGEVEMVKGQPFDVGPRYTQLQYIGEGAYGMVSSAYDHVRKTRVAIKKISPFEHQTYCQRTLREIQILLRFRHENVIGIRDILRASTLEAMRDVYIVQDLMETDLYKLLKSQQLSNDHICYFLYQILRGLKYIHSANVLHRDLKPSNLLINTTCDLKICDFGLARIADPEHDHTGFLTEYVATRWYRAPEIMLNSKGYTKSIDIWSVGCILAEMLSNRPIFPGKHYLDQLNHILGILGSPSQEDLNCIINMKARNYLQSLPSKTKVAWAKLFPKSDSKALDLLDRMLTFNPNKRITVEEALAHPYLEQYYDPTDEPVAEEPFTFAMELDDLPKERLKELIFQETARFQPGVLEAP

C[C@@H](Oc1cc(-n2cnc3ccc(OCC4CCN(C)CC4)cc32)sc1C(N)=O)c1ccccc1C(F)(F)F
inhibition [1]: -0.11% | inhibition [2]: 0.22% | inhibition [3]: 0.15% | inhibition [4]: -2.1% | inhibition [5]: 1.86% | inhibition [6]: 1.51% | inhibition [7]: 3.33% | inhibition [8]: -2.92% | inhibition [9]: -3.87% | inhibition [10]: -1.88% | inhibition [11]: -2.08% | inhibition [12]: -0.56% | inhibition [13]: 1.16% | inhibition [14]: -1.6% | inhibition [15]: 13.3% | inhibition [16]: 2.19% | inhibition [17]: 55.9% | inhibition [18]: 6.54% | inhibition [19]: 0.1% | inhibition [20]: 0.59%

COc1cc2ncnc(Nc3ccc4c(cnn4Cc4ccccc4)c3)c2cc1OC
inhibition [1]: 3.12% | inhibition [2]: -1.9% | inhibition [3]: -0.51% | inhibition [4]: 4.33% | inhibition [5]: 3.94% | inhibition [6]: 1.39% | inhibition [7]: 1.39% | inhibition [8]: 3.21% | inhibition [9]: 2.74% | inhibition [10]: 2.87% | inhibition [11]: 3.71% | inhibition [12]: -4.03% | inhibition [13]: -2.33% | inhibition [14]: 1.81% | inhibition [15]: 2.38% | inhibition [16]: 0.53% | inhibition [17]: 1.87% | inhibition [18]: 1.81% | inhibition [19]: 4.03% | inhibition [20]: 0.61%

COc1ccc2ncnc(Nc3ccc(OCc4ccccc4)cc3)c2c1
inhibition [1]: 4.61% | inhibition [2]: -1.92% | inhibition [3]: 0.73% | inhibition [4]: 5.87% | inhibition [5]: 10.2% | inhibition [6]: 2.79% | inhibition [7]: 7.38% | inhibition [8]: 0.25% | inhibition [9]: 1.34% | inhibition [10]: -0.24% | inhibition [11]: 1.88% | inhibition [12]: -1.2% | inhibition [13]: -0.4% | inhibition [14]: 2.14% | inhibition [15]: 1.05% | inhibition [16]: 1.99% | inhibition [17]: 2.84% | inhibition [18]: 1.57% | inhibition [19]: 1.15% | inhibition [20]: -0.95%

CN(C)c1cc2c(Nc3ccc4c(cnn4Cc4ccccc4)c3)ncnc2cn1
inhibition [1]: -0.93% | inhibition [2]: -1.42% | inhibition [3]: -0.9% | inhibition [4]: 5.84% | inhibition [5]: 8.31% | inhibition [6]: 2.35% | inhibition [7]: 4.06% | inhibition [8]: 0.05% | inhibition [9]: 2.47% | inhibition [10]: 1.3% | inhibition [11]: 1.89% | inhibition [12]: -2.31% | inhibition [13]: -3.59% | inhibition [14]: 1.32% | inhibition [15]: 1.28% | inhibition [16]: 0.82% | inhibition [17]: 3.28% | inhibition [18]: -1.83% | inhibition [19]: 7.07% | inhibition [20]: 0.08%

CS(=O)(=O)CCNCc1nc(-c2ccc3ncnc(Nc4ccc(OCc5cccc(C(F)(F)F)c5)cc4)c3c2)cs1
inhibition [1]: 1.69% | inhibition [2]: 0.88% | inhibition [3]: -1.85% | inhibition [4]: 4.2% | inhibition [5]: 3.19% | inhibition [6]: 2.78% | inhibition [7]: 1.51% | inhibition [8]: 1.27% | inhibition [9]: 2.16% | inhibition [10]: 0.83% | inhibition [11]: 2.12% | inhibition [12]: -2.46% | inhibition [13]: -3.03% | inhibition [14]: 1.85% | inhibition [15]: -0.47% | inhibition [16]: 0.76% | inhibition [17]: 3.63% | inhibition [18]: -0.59% | inhibition [19]: 0.33% | inhibition [20]: -1.19%

Cc1cc(-c2ccccn2)cc(C)c1/C=C/c1cncc(-c2nn[nH]n2)c1
inhibition [1]: 3.69% | inhibition [2]: -0.25% | inhibition [3]: -1.02% | inhibition [4]: 7.59% | inhibition [5]: 12.9% | inhibition [6]: 3.45% | inhibition [7]: 1.89% | inhibition [8]: 4.85% | inhibition [9]: 4.9% | inhibition [10]: 3.27% | inhibition [11]: 5.02% | inhibition [12]: -3.94% | inhibition [13]: -5.12% | inhibition [14]: 3.8% | inhibition [15]: 3.72% | inhibition [16]: 0.41% | inhibition [17]: -0.48% | inhibition [18]: -1.8% | inhibition [19]: 0.81% | inhibition [20]: 0.97%

Nc1nccc(-c2c(-c3ccc(F)cc3)nn3cc(C(F)(F)F)ccc23)n1
inhibition [1]: 2.32% | inhibition [2]: -1.48% | inhibition [3]: -1.99% | inhibition [4]: 7.89% | inhibition [5]: 47.2% | inhibition [6]: 4.49% | inhibition [7]: 10.5% | inhibition [8]: 0.69% | inhibition [9]: -1.62% | inhibition [10]: 1.12% | inhibition [11]: 1.01% | inhibition [12]: -0.96% | inhibition [13]: -1.1% | inhibition [14]: 0.15% | inhibition [15]: 0.75% | inhibition [16]: 0.55% | inhibition [17]: 0.3% | inhibition [18]: -4.79% | inhibition [19]: -4.51% | inhibition [20]: 4.09%

Cc1ccc2c(-c3ccnc(Nc4ccc5c(c4)OCCO5)n3)c(-c3ccc(C(F)(F)F)cc3)nn2n1
inhibition [1]: 3.87% | inhibition [2]: -2.01% | inhibition [3]: -1.1% | inhibition [4]: 3.33% | inhibition [5]: 23.2% | inhibition [6]: 1.91% | inhibition [7]: 5.75% | inhibition [8]: 0.71% | inhibition [9]: -1.27% | inhibition [10]: 0.73% | inhibition [11]: 0.43% | inhibition [12]: -1.35% | inhibition [13]: -3.21% | inhibition [14]: -1.09% | inhibition [15]: -0.65% | inhibition [16]: 0.68% | inhibition [17]: 0.76% | inhibition [18]: 6.55% | inhibition [19]: -2.49% | inhibition [20]: 0%
